# Assay outcomes as filed in PubChem BioAssay.
# Mtb FBA inh = Mtb fructose-bisphosphate aldolase inhibition; purified M. tuberculosis FBA, fluorescence read-out; P9WQA3; hit rate 2.3% among 360,000; AID 588726; inhibition, % at 1 µM; in the data active = inhibition above about 27%;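 also: 0% = vehicle and 100% = reference inhibitor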
# Mtb UGM inh = blocks M. tuberculosis UGM enzyme | P9WIQ1 | purified UGM, fluorescence polarization probe displacement | AID 504406 | hit rate 0.06% among 320,000 | inhibition, % at 10 µM; in the data active = inhibition above about 10%, passing the limit was not always enough
# Mtb bLac sens = beta-lactam sensitization of Mtb H37Rv | M. tuberculosis H37Rv growth with meropenem, percent inhibition | inhibition, % at 25 µM | hit rate 0.27% among 330,000 | AID 434955; call rule not given here;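 also: growth measured after seven days incubation then overnight dye step; 0% = bacteria only wells and 100% = bacteria with antibiotic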
# RecA intein inh = inhibitors of M. tuberculosis RecA intein splicing | inhibition, % (no concentration beside the values) | AID 2221 | P9WHJ3 | cell-free RecA intein splicing, fluorescence | hit rate 0.75% among 290,000; in the data active = inhibition above about 30%;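 also: 0% = vehicle wells and 100% = reference inhibitor control wells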
# Target sequence (P9WHJ3 whole entry, looked up): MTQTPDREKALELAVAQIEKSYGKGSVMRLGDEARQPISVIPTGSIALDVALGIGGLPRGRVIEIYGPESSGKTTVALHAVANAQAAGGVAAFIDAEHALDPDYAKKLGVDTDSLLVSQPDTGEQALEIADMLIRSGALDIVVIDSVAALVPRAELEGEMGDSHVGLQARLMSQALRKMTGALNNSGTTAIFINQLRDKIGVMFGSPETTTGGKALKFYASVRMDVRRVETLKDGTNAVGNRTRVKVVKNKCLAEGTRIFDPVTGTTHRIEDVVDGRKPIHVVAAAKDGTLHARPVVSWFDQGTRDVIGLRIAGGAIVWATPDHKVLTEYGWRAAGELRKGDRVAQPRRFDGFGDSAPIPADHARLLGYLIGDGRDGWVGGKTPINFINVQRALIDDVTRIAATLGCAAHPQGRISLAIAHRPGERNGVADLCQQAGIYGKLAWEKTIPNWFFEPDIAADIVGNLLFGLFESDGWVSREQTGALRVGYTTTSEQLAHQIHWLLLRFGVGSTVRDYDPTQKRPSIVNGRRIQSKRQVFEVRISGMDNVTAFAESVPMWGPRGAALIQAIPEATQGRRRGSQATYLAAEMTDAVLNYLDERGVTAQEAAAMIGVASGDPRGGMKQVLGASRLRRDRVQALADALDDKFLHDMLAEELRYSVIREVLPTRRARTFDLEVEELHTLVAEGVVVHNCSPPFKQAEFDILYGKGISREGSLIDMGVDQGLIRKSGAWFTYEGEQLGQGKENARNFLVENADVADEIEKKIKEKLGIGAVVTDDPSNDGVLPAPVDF
# Rv3671c protease = inhibitors of M. tuberculosis serine protease Rv3671c | inhibition, % at 5.96 µM | hit rate 0.048% among 320,000 | P9WHR9 | AID 2606; in the data active = inhibition above about 38%;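 also: extracellular domain of Rv3671c used as enzyme; 0% = enzyme with DMSO and 100% = no enzyme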
# GDH-TPI counter = inhibits GDH-TPI coupling enzymes, artifact for Mtb FBA screen; GDH-TPI coupled enzyme counterscreen, NADH absorbance; inhibition, % at 4.8 µM; hit rate 1.2% among 360,000; in the data active = inhibition above about 30%;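 also: 0% = DMSO wells and 100% = wells lacking the enzyme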
# Numbers without * were called inactive; · = not tested or not shown; + = active, no number. An excerpt weighted towards active compounds, which were near 4% of everything screened.
SMILES,Mtb FBA inh,Mtb UGM inh,Mtb bLac sens,RecA intein inh,Rv3671c protease,GDH-TPI counter
O=C(O)c1cc(CN2CCOCC2)oc1-c1ccccc1,-2,1,-10,1,1,-7
COCCCn1c(N)c(C(=O)Nc2sc3c(c2C(=O)OC)CCCC3)c2nc3ccccc3nc21,2,-2,8,5,0,0
Cc1c(OC(C)C(=O)NC2CC(C)(C)NC(C)(C)C2)ccc2c3c(c(=O)oc12)CCC3 (stereo not drawn),20,0,-2,2,-1,8
COc1cccc(-c2cc(C(F)(F)F)c3c(N)c(C#N)sc3n2)c1,·,4,4,-6,-8,·
C/C(=N\NC(=O)c1ccccc1)c1ccc(N2CCOCC2)cc1,-10,0,9,2,4,31*
O=C(CSc1ncnc2c1nnn2Cc1ccc(F)cc1)NCC1CCCO1 (stereo not drawn),-2,0,7,39*,11,5
Cc1c(C#N)c(NC(=O)CCl)n(Cc2cccs2)c1C,-2,-1,83,65*,4,-6
CC(NC(=O)C12CC3CC(CC(C3)C1)C2)C(=O)NCCN(C)C (stereo not drawn),1,-2,1,1,-7,6
COC(=O)c1c(NC(=O)/C=C/C(=O)O)sc(C)c1-c1ccc(C)cc1,1,-1,4,43*,-4,11
Cn1cc(C(=O)N/N=C/C(Br)=C\c2ccccc2)ccc1=O,-3,-2,·,3,2,32*
CC1=C(C(=O)Nc2ccccc2C)C(c2ccc(C)o2)N2C(=O)CSC2=N1 (stereo not drawn),-1,1,-4,2,-3,-10
CN(CCCNC(=O)c1cn(C)c2ccc(S(=O)(=O)N(C)C)cc2c1=O)c1ccccc1,-1,1,72,-2,-4,6
Cc1ccsc1/C=N/NC(=O)c1nnn(-c2nonc2N)c1C,1,4,-7,·,-13,31*
O=C(O)c1ccc(-n2cccc2/C=C2/NC(=O)N(c3cccc(Cl)c3)C2=O)cc1,2,·,·,·,·,8
O=c1cc(C(F)(F)F)c2cc3c4c(c2o1)CCCN4CCC3,13,1,3,-75,27,1
O=C(N/N=C/c1cc2c(cc1Br)OCO2)c1ccccn1,4,-2,12,0,9,31*
O=C(O)COc1ccccc1/C=N/NC(=O)c1ccc(F)cc1,-1,3,-2,0,-2,46*
COc1ccc(CC(=O)Nc2cccc(S(=O)(=O)N3CCCC3)c2)cc1OC,-4,3,-4,·,-3,-2
CCCCn1c(N)c(N(CCOC)C(=O)COC(=O)c2ccccc2OCC)c(=O)[nH]c1=O,-1,2,-10,-1,1,-1
Cc1cccc(C2CC(c3ccccc3)=NN2c2ccc(S(N)(=O)=O)cc2)c1 (stereo not drawn),+,·,·,·,·,12
COc1ccc(N2C3=C(C(=O)CC(C)(C)C3)C(c3cnn(C)c3)C3=C2CC(C)(C)CC3=O)cc1,112*,3,0,-401,-9,3
Cc1cc(O)ccc1Nc1nc(-c2cccs2)cs1,3,4,-5,30*,7,4
CC(C)CS(=O)(=O)C1=NSC2=NC(=O)/C(=C\c3ccc(OC(=O)c4ccco4)cc3)C(=N)N21,3,-2,98,41*,-5,16
CCOc1ccc2oc(C(=O)OCC(=O)NC3CCCCC3)c(C)c2c1,22,-2,19,·,-8,-6
O=C(N/N=C/c1ccc(Sc2ccccn2)o1)c1cc2ccccc2cc1O,-2,4,69,-66,11,51*
SMILES,Mtb FBA inh,Mtb UGM inh,Mtb bLac sens,RecA intein inh,Rv3671c protease,GDH-TPI counter
C/C=C(/C)C(=O)O[C@@H]1[C@H](OC(=O)C=C(C)C)c2c(ccc3ccc(=O)oc23)OC1(C)C,3,0,-7,1,-7,13
O=S(=O)(Cc1ccccc1)Nc1ccccc1Br,-1,-1,0,1,4,-8
Cc1csc(SCC(=O)NCc2ccc3c(c2)OCO3)n1,5,0,3,-2,-2,-8
CCOC(=O)c1cnc(SCC(=O)Nc2cc(OC)ccc2OC)nc1N,-2,-4,17,3,12,-1
O=C(c1ccccc1)c1cnc(Nc2ccccc2Cl)s1,1,3,3,7,-3,31*
CCOC(=O)C1CCN(c2nc(N)c3c(N)nc(SCC(=O)O)cc3c2C#N)CC1,25,·,·,45*,·,8
Cc1cc(C)c2c(=O)[nH]c(SCC(=O)c3ccc(C(C)C)cc3)nc2n1,0,9,-6,1,2,-10
CN1CCN(CCCNC(=O)c2ccc3c(c2)N(Cc2ccccc2)CCS3)CC1,190*,1,4,-4,2,9
O=C(CSc1nc2ccccc2c(=O)[nH]1)Nc1ccc(C(=O)O)cc1,6,4,5,-3,0,11
Cc1sc2nc(C)n(/N=C/N(C)C)c(=O)c2c1C,-4,3,-8,-1,-2,10
